Experimental data as given in PubChem BioAssay (NCI).
Compounds without any hit were thinned out: in the full panel of roughly 83,000, 20% have a hit.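 Negative percent growth values reflect cell death: -40 means 40% of the cells present at the start died, and -100 means all died.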 Activity calls are given as the source filed them.

Test system: OVCAR-3 ovarian
Assay: NCI-60 one-dose screen, 48 h (100 = growth as untreated, 0 = no growth, -100 = all killed)
Conditions: 10 µM unless noted
Protocol: Growth inhibition of the OVCAR-3 human tumor cell line is measured as a screen for anti-cancer activity. Cells are grown in 96 well plates and exposed to the test compound for 48 hours. Compounds are tested at a single concentration, which is 10^-5 M for most compounds. The reported endpoint is percent growth (GI% or GIPRCNT), where numbers from 0 - 100% represent growth inhibition, and numbers from -100% - 0 represent cell death. For example, a value of 40 represents 60% growth inhibition. A value of 0 means no net growth occurred over the course of the experiment. A value of -40 indicates 40% of cells at the beginning of the experiment died by the end of the experiment. A value of -100 means all cells are dead at the end of the experiment.
NCI-60 Human Tumor Cell Lines Screen was performed using the standard one-dose NCI protocol, which is described in more detail at https://dtp.cancer.gov/discovery_development/nci-60/default.htm.
Compounds with GIPRCNT values below 10 were considered active. Activity score was based on GIPRCNT using the following formula: […]
Score is 0 for GIPRCNT values of 100 or above, 50 for GIPRCNT values of 0, and 100 for GIPRCNT values of -100.

**Q.** With `CCN1C(=S)N(CC)C2C1NN=C1SC(c3ccccc3)=CC(=O)N12` (stereo not given) as the molecule, how does the growth read?
**A.** Its growth is 119% (inactive).

**Q.** Which growth does the source give for `Cc1cc2nc3c4cc(Cl)ccc4n(CC(=S)NCCN(C)C)c3nc2cc1C` here?
**A.** The growth was -47% (active).

**Q.** How did the growth turn out when `Fc1ccc(-c2cc3nc(C(Cl)Cl)nc(-c4ccccc4)n3n2)cc1` was run?
**A.** Its growth is -43.1% (active).

**Q.** How did the growth turn out when `CS(=O)(=O)c1ccc(-n2cc(/C=C/C(=O)c3ccc(NC(=O)CO[N+](=O)[O-])cc3)c(-c3ccc(Cl)cc3)n2)cc1` was run?
**A.** The growth was 111% (inactive).

**Q.** `N#Cc1nc(-c2ccccc2)oc1N1CC[C@@H](CO)C1` was tested. Which growth did it give?
**A.** The growth was 109% (inactive).

**Q.** How did the growth turn out when `CC(C)(C)Nc1nc2c(OCCc3ccccc3)cccn2c1-c1ccccc1Cl` was run?
**A.** Its growth is 8.2% (active).

**Q.** `O=C(CN1C(=O)/C(=C/c2ccccc2)SC1=S)N1CCOCC1` was tested. Which growth did it give?
**A.** Its growth is 115% (inactive).

**Q.** With `Clc1ccc(-c2cn3cc(Cc4ccc(Cl)c(Cl)c4)sc3n2)cc1` as the molecule, how does the growth read?
**A.** Its growth is 97.5% (inactive).

**Q.** For `COc1cccc(NC2=CC(=O)C(C)=C(C)C2=O)c1`, which growth is on record?
**A.** The growth was 0.294% (active).

**Q.** With `CCN(CC)c1ccc(C=O)c(OCc2cn(CC(=O)Nc3ccc(Cl)cc3)nn2)c1` as the molecule, how does the growth read?
**A.** The growth was 83.5% (inactive).

**Q.** For `O=C(N/N=C/c1ccc(Br)s1)c1[nH]c2ccc(Br)cc2c1-c1ccccc1`, which growth is on record?
**A.** Its growth is 9.72% (active).

**Q.** Which growth does the source give for `COc1cc(OC)c(C2SCC(=O)N2Nc2ncnc3ccccc23)cc1OC` (stereo not given) here?
**A.** Its growth is 119% (inactive).

**Q.** For `COc1cc2nc(-c3ccc(Cl)cc3)cc(OCCCNCC3CCCO3)c2cc1OC` (stereo not given), which growth is on record?
**A.** Its growth is 87.7% (inactive).

**Q.** `Cc1c(NC(=O)CSc2nc3sc4c(c3c(=O)n2-c2ccc(Cl)cc2)CCCC4)c(=O)n(-c2ccccc2)n1C` was tested. Which growth did it give?
**A.** The growth was 100% (inactive).

**Q.** `O=C(N/N=C/c1ccc(Cl)s1)c1[nH]c2ccc(Br)cc2c1-c1ccccc1` was tested. Which growth did it give?
**A.** Its growth is 20.8% (inactive).

**Q.** How did the growth turn out when `COc1cccc(COc2ccc(/C=C3/C(=O)Nc4cc(Cl)ccc43)cc2)c1` was run?
**A.** The growth was 105% (inactive).

**Q.** For `N#Cc1ccc(/C=N/NC(=O)c2[nH]c3ccc(Br)cc3c2-c2ccccc2)s1`, which growth is on record?
**A.** Its growth is 33.3% (inactive).

**Q.** How did the growth turn out when `CN1CCN(Cc2ccc(NC(=O)c3cncc(C#Cc4cnc5ccc(N6CCSCC6)nn45)c3)cc2C(F)(F)F)CC1` was run?
**A.** Its growth is -59.6% (active).

**Q.** How did the growth turn out when `CN(C)CCCNc1c2ccc(Cl)cc2nc2c1oc1ccccc12` was run?
**A.** The growth was 31% (inactive).

**Q.** `Cc1ccc(/C=C/c2nn3c(-c4ccco4)nnc3s2)cc1C` was tested. Which growth did it give?
**A.** The growth was 114% (inactive).

**Q.** `N#Cc1c(-c2ccc(Cl)cc2)nc2c(-c3ccccc3)c(Nc3ccccc3)nn2c1N` was tested. Which growth did it give?
**A.** Its growth is 58.4% (inactive).

**Q.** Which growth does the source give for `O=[N+]([O-])c1ccc(O)c2ncccc12` here?
**A.** Its growth is 11.4% (inactive).

**Q.** With `O=C(CSc1nc2sc3c(c2c(=O)n1-c1ccc(Cl)cc1)CCCC3)NNC(=O)Nc1ccc(Cl)c(C(F)(F)F)c1` as the molecule, how does the growth read?
**A.** The growth was 4.44% (active).

**Q.** Which growth does the source give for `Cc1ccc2ccc3ccc(C)nc3c2n1.Cc1ccc2ccc3ccc(C)nc3c2n1.Oc1c(Cl)cc(Cl)c2ccc(CN3CCCCC3)nc12.[Ru]` here?
**A.** The growth was -95.3% (active).

**Q.** How did the growth turn out when `COc1cc(/C=C/C(=O)c2ccc(C)cc2)ccc1Oc1nc(NCCO)nc(N2CCOCC2)n1` was run?
**A.** The growth was 75.1% (inactive).

**Q.** With `Cc1c(Nc2nnc(SCC(=O)Nc3sc4c(c3C#N)CCCC4)s2)c(=O)n(-c2ccccc2)n1C` as the molecule, how does the growth read?
**A.** Its growth is 99.1% (inactive).

**Q.** How did the growth turn out when `C[C@@H]1CN(c2ccc3ncc(C#Cc4cncc(C(=O)Nc5ccc(CN6CCN(C)CC6)c(C(F)(F)F)c5)c4)n3n2)C[C@H](C)O1` was run?
**A.** The growth was -48.3% (active).

**Q.** `C[C@@H](Nc1c(C#N)cnc2ccc(-c3cnc(N)nc3)cc12)c1ccccc1` was tested. Which growth did it give?
**A.** The growth was 9.52% (active).

**Q.** Which growth does the source give for `COc1cc(/C=C/C(=O)c2cc(OC)c(OC)c(OC)c2)ccc1OCc1ccccc1` here?
**A.** The growth was 26% (inactive).

**Q.** How did the growth turn out when `N/C(=N\c1nc2c(Cl)cc(Cl)cc2s1)C(Cl)(Cl)Cl` was run?
**A.** Its growth is -9.72% (active).

**Q.** `CCOC(=O)c1c(Nc2ccccc2)nn2c(N)c(C#N)c(-c3ccccc3)nc12` was tested. Which growth did it give?
**A.** The growth was 94.5% (inactive).

**Q.** Which growth does the source give for `c1ccc2c(NCCCn3ccnc3)c3oc4ccccc4c3nc2c1` here?
**A.** The growth was 5.25% (active).

**Q.** With `CC(=O)Oc1ccccc1C(=O)Nc1ccc(C(=O)/C=C/c2ccncc2)cc1` as the molecule, how does the growth read?
**A.** The growth was 33.2% (inactive).

**Q.** With `COc1ccc(-c2nc3ccc(-c4nnc(SCC(=O)Nc5ccc(C(C)=O)cc5)o4)cc3[nH]2)cc1` as the molecule, how does the growth read?
**A.** The growth was 138% (inactive).

**Q.** `O=C(Oc1ccc2ccc(=O)oc2c1)c1ccc(Cl)cc1` was tested. Which growth did it give?
**A.** Its growth is 118% (inactive).

**Q.** How did the growth turn out when `O=C1/C(=C/C2=Cc3ccccc3OC2)SC(=S)N1c1ccc(F)cc1` was run?
**A.** Its growth is 109% (inactive).

**Q.** `O=C(c1ccc(O)cc1)C1[C@H](c2ccc(Cl)cc2)[C@@H](c2ccccc2)NC12C(=O)Nc1ccc(Cl)cc12` (stereo not given in full) was tested. Which growth did it give?
**A.** Its growth is 33.1% (inactive).

**Q.** With `Cc1ccc2c(n1)C(=O)C(Cl)=C(Nc1cccc(C(C)C)c1)C2=O` as the molecule, how does the growth read?
**A.** The growth was 3.53% (active).

**Q.** `N#Cc1c(-c2ccc(Cl)cc2)nc(SCc2ccc(F)cc2)nc1N1CCNCC1` was tested. Which growth did it give?
**A.** The growth was 37.9% (inactive).

**Q.** For `COc1ccc(-c2nc3ccc(-c4nnc(SCC(=O)Nc5ccc(C(=O)/C=C/c6ccccc6)cc5)o4)cc3[nH]2)cc1OC`, which growth is on record?
**A.** The growth was 114% (inactive).
